Cardio protect – cardioprotection against H2O2-induced cell death, primary screen, uHTS, H9c2 cells, ATPLite luminescence; H9c2 cardiomyocytes, H2O2 injury protection, 2 h; protection from H2O2 cell death, % at 20 µM; actives 0.63% (n = 360,000); AID 588492, 2011;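 active means compounds giving at least 50% protection of heart cells from peroxide-induced death in the single-dose screen, raw or plate-pattern-corrected value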;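 further: 0% = DMSO wells with peroxide and 100% = DMSO wells without peroxide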
PHOSPHO1 inh – PubChem AID 1565; Phosphoethanolamine/phosphocholine phosphatase (Homo sapiens), Q8TCT1; recombinant PHOSPHO1, absorbance phosphatase assay; inhibition, % at 13.3 µM; actives 1.1% (n = 290,000); in the data active means inhibition above about 60%
Efflux pump inh – inhibitors of Candida efflux pumps in yeast, primary screen, S. cerevisiae, Nile Red, multiplex. inhibition, % at 10 µM. AID 485275, 2010. S. cerevisiae Candida pump triplex. actives 0.44% (n = 330,000);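 active means plate passing quality check with inhibition over a set limit, or well fluorescence over plate mean plus 4 SD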;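 further: Nile Red retained in pooled yeast measured as flow cytometry median fluorescence; 0% = buffer negative control and 100% = Enniatin B positive control; higher means more Nile Red kept so more efflux inhibition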
Calb FLC – C. albicans growth inhibition with fluconazole, primary screen, CaCi-2 strain, Alamar Blue fluorescence | actives 0.57% (n = 300,000) | C. albicans CaCi-2 (fluconazole-resistant clinical isolate) + fluconazole, 48 h | AID 1979, 2009 | growth inhibition, % (test concentration not listed);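 active means growth inhibition above about 58% in most replicates, limit read from the data, passing the limit was not always enough; inconclusive means exactly half the replicates above a set limit; inactive means most replicates below a set limit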;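 further: all wells also contain fluconazole at 8 µg/ml as a sub-toxic cotreatment; 0% = median of DMSO wells and 100% = median of geldanamycin control wells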
KCC2 mod – KCC2 cotransporter modulators, thallium flux, primary screen, cell-based, HEK293 KCC2, FluoZin-2 fluorescence, MLSMR | KCC2 cells, thallium flux FluoZin-2 fluorescence | B-score of Tl+ flux slope (higher = more flux/activation; lower = inhibition) at 10 µM | actives 2.2% (n = 190,000) | AID 1456, 2008;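 active means thallium flux slope and its plate-corrected score both differing from the plate sample mean at a set confidence after two filtering rounds, in either direction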;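 further: slope of fluorescence scaled to starting intensity during 10 to 20 s after thallium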
Target sequence (Q9H2X9 whole entry, looked up): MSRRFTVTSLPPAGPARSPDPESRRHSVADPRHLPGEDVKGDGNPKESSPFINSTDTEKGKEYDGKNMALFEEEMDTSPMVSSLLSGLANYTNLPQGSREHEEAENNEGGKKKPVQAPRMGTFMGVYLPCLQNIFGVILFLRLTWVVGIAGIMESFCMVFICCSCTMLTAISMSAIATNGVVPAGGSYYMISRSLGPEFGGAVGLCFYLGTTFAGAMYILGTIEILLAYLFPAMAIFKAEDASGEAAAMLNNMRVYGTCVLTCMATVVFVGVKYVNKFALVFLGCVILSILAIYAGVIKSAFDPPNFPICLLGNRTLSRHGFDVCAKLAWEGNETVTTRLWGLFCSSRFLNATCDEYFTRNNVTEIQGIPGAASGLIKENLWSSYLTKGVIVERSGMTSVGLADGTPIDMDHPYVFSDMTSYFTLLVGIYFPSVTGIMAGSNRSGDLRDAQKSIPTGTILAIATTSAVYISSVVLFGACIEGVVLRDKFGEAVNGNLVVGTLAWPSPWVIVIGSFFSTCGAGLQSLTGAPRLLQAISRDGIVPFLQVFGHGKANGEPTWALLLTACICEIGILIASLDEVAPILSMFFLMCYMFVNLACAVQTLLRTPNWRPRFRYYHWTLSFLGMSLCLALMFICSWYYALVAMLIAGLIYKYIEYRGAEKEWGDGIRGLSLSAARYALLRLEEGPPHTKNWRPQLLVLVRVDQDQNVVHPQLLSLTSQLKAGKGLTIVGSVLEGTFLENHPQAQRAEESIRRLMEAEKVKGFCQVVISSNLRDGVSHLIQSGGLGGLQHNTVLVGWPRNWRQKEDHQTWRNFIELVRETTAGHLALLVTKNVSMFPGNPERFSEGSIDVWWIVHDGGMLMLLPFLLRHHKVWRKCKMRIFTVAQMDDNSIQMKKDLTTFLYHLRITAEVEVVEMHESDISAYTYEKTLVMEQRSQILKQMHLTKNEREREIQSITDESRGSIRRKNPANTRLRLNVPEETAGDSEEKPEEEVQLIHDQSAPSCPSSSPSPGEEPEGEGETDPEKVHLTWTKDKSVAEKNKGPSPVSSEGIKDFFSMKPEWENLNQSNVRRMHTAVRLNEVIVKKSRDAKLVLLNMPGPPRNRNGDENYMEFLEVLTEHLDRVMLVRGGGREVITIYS
KCC2 secondary – KCC2 modulators in sodium-free buffer, confirmation, cell-based, HEK293 KCC2, thallium flux, secondary assay; shares compounds with KCC2 mod; FluoZin2 fluorescence; active compounds read high; normalised thallium flux (F/F0 slope) at 10 µM; actives 15% (n = 3,700); AID 1713, 2009;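 active means thallium flux slope above the same plate's solvent-only control mean plus 3 SD; inconclusive means the two replicate wells disagree; inactive means no significant difference from solvent-only control wells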
KCC2 bumet counter – thallium flux persisting under bumetanide in KCC2 cells, confirmation, counter-screen for KCC2 modulator project, cell-based, HEK293 KCC2, FluoZin2, secondary assay 3; HEK293-KCC2 + bumetanide/ouabain; active compounds read high; shares compounds with KCC2 mod; actives 49% (n = 3,700); normalized thallium flux at 10 µM;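 active means thallium entry rate above the same plate's blocked-transporter control wells by more than 3 SD; inconclusive means the two repeat wells disagree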;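 further: raw slope of fluorescence over initial fluorescence between 10 and 20 s after thallium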
KCC2 secondary2 – KCC2 modulators without ouabain present, confirmation, cell-based, HEK293 KCC2, thallium flux, FluoZin2, secondary assay 2 | shares compounds with KCC2 mod | thallium flux FluoZin2 fluorescence; actives lie on both sides; F/F0 rise rate, 10–20 s post-thallium | normalized thallium flux at 10 µM | actives 23% (n = 3,700);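 active means thallium flux slope more than 3 SD above or below the plate's solvent-only control mean, mostly below; inconclusive means the two repeat wells disagreed; inactive means no significant shift from solvent-only controls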;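 further: raw slope with 0.1% DMSO as baseline and bumetanide as block control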
HEK293 Tl flux – thallium flux modulation in parental HEK cells, confirmation, counter-screen for KCC2 modulator project, cell-based, counterscreen 1; shares compounds with KCC2 mod; HEK293 parental cells, thallium flux FluoZin2, ouabain; baseline-ratio fluorescence slope, 10–20 s after thallium; thallium flux rate (normalised fluorescence) at 10 µM; actives 46% (n = 3,700);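 active means thallium flux rate significantly above the same plate's solvent-only control wells, beyond their mean plus 3 SD; inconclusive means the two replicate wells gave conflicting results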
KCC2 ouabain – KCC2 inhibitors and activators, ouabain retest, confirmation, HEK-KCC2 cells | shares compounds with KCC2 mod | HEK293-KCC2, thallium flux FluoZin2 fluorescence; bidirectional: low = inhibitor, high = activator | raw Tl+ flux slope (below DMSO = inhibition, above = activation) at 10 µM | actives 48% (n = 3,700);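 active means thallium flux slope beyond 3 SD from same-plate DMSO control mean in most replicates, usually higher, sometimes lower; inconclusive means repeat tests gave conflicting results; inactive means no significant difference from controls in most replicates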;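 further: slope of initial-normalized fluorescence between seconds 10 and 20 after thallium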
HEK counter2 – native HEK Tl+ uptake effects, second counter-screen – HEK cells, counterscreen 2, counter-screen for KCC2 modulator project, confirmation; shares compounds with KCC2 mod; HEK293 parental, thallium flux FluoZin-2 fluorescence slope; thallium flux slope at 10 µM; actives 33% (n = 3,700);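 active means thallium flux slope above the same plate's solvent-control mean plus 3 SD in both duplicate wells; inconclusive means duplicate wells that disagreed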;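 further: run without ouabain in cells lacking the KCC2 cotransporter; slope of fluorescence scaled to its starting value between 10 and 20 s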
The depositor's hits bear a star; u = inconclusive; x = no result shown. Hits are enriched below; roughly 3.3% of the tested compounds scored in any of these assays.

SMILES | Cardio protect | PHOSPHO1 inh | Efflux pump inh | Calb FLC | KCC2 mod | KCC2 secondary | KCC2 bumet counter | KCC2 secondary2 | HEK293 Tl flux | KCC2 ouabain | HEK counter2
CC(C)Cn1nnc2c(=O)oc3ccccc3c21 | -10 | -9 | 0 | 25 | x | 0.0088 | 0.0049 | 0.027* | 0.0052* | 0.012* | 0.0084*
COc1cc(OC)c(-c2oc3ccccc3c(=O)c2O)c(OC)c1 | -4 | x | x | x | x | x | x | x | x | x | x
O=c1[nH]c2ccccc2nc1C(Nc1ccccc1)c1ccccc1 (centres undefined) | -2 | 25 | 0 | 3 | 0.64 | x | x | x | x | x | x
N#Cc1c(NC(=O)CSc2nc(N)cc(=O)[nH]2)sc2c1CCCCCC2 | -17 | 6 | 0 | 9 | x | 0.0062 | 0.0049 | 0.027* | 0.0075 | u | 0.0098
O=C(N/N=C/c1ccc2c(c1)OCO2)C(O)c1ccccc1 (centres undefined) | 3 | 1 | 0 | -6 | 4.7* | 0.0079 | 0.0068 | 0.03 | 0.0066 | 0.02 | 0.0099
Cc1ccc(S(=O)(=O)CC2CSc3nc(N)cc(=O)n32)cc1 (centres undefined) | 9 | 5 | 0 | 3 | x | x | x | x | x | x | x
CC1CCCN(C(=O)CCCn2c(=S)[nH]c3ccccc3c2=O)C1 (centres undefined) | 3 | 15 | 0 | 20 | 3.2* | 0.007 | 0.0099* | 0.032 | 0.0099* | u | 0.012*
O=C(CNC(=O)/C(=C\c1ccc(Br)cc1)NC(=O)c1ccccc1)OCc1ccccc1 | 8 | -21 | 0 | -5 | -6.1* | 0.0066 | 0.0046 | 0.021* | 0.0077 | 0.012* | 0.01
O=C(Nc1cccnc1)c1cc(-c2ccccc2)on1 | -22 | 6 | 0 | -30 | -0.72 | x | x | x | x | x | x
O=C(NC(=S)Nc1ccc(Oc2ccccc2)cc1)c1ccc(Cl)cc1 | -13 | 16 | 0 | -4 | 31* | 0.0066 | 0.022* | u | 0.016* | 0.028* | 0.014*
CSc1nc2[nH]c3c(c2c2ncnn12)CCCC3 | -3 | -7 | 0 | -1 | -0.014 | 0.0088 | 0.0061 | 0.032 | 0.0075 | 0.019 | 0.011
O=C(Nc1ccc2[nH]c(=S)sc2c1)Nc1ccccc1F | 1 | -32 | 0 | 2 | 23* | 0.0062 | 0.034* | u | 0.019* | 0.033* | 0.021*
CCOC(=O)c1cc(-c2ccc(Cl)cc2)nc2onc(C)c12 | x | 9 | 0 | -15 | x | 0.0075 | 0.0046 | 0.029 | 0.0078 | 0.019 | 0.011
Cc1ccc(CN2CC34C=CC(O3)C(C(=O)NCc3ccc5c(c3)OCO5)C4C2=O)cc1 (centres undefined) | 16 | 52 | 0 | -15 | x | x | x | x | x | x | x
CC(=O)Nc1ccc(S(=O)(=O)N2CCN(C(=O)c3ncoc3-c3ccccc3)CC2)cc1 | -5 | 22 | x | -4 | x | x | x | x | x | x | x
COC(=O)c1ccc(Cl)c(NC(=O)CN(c2ccccc2)S(=O)(=O)c2ccc(OC)cc2)c1 | -2 | -6 | 0 | -4 | -4.4* | 0.01 | 0.0063 | u | 0.0041 | 0.019* | 0.011
Cc1noc(C)c1NC(=O)N(C)C[C@@H]1Oc2ccc(NC(=O)CCC(F)(F)F)cc2CC(=O)N([C@@H](C)CO)C[C@@H]1C | 10 | x | 0 | x | x | x | x | x | x | x | x
CC(C)c1onc(C(=O)NCCc2ccccc2)c1[N+](=O)[O-] | -3 | -7 | 0 | 26 | -5.2* | 0.0053 | 0.005 | 0.025* | 0.0078 | u | 0.01
O=S1(=O)C=CC(c2ccccc2)C1 (centres undefined) | -5 | 24 | 0 | -1 | 0.72 | x | x | x | x | x | x
CCCCNC(=S)N/N=C/c1cc(C)ccc1C | -10 | 0 | 0 | -2 | 4.3* | u | 0.0091* | 0.035 | 0.012* | u | 0.014*
COc1ccc(C(=O)N/N=C/c2ccccn2)cc1 | 5 | x | x | x | x | x | x | x | x | x | x
O=C(CN1C(=O)NC2(CCCC2)C1=O)OCCOc1cccc(Br)c1 | -3 | x | 0 | 0 | x | x | x | x | x | x | x
O=C1CC(c2ccccc2)Sc2ccccc2N1 (centres undefined) | -4 | -45 | 0 | 22 | 0.34 | x | x | x | x | x | x
O=C(CCC(=O)N1CCc2ccccc21)N1CCc2ccccc21 | x | x | x | x | 0.3 | x | x | x | x | x | x
CC(Sc1nnnn1-c1ccc(O)cc1)C(=O)NC1CCCCC1C (centres undefined) | -6 | 38 | -3 | -11 | x | x | x | x | x | x | x
CN1C(C(=O)NCc2ccccc2)CC2Cn3c(nc4cc(Cl)c(Cl)cc43)C21 (centres undefined) | 3 | 31 | 0 | -8 | -3.2* | 0.017 | 0.0045 | 0.022* | 0.007 | 0.014 | 0.01
Cc1ccc(NC(=O)N2CCC(NC(=O)c3cccc(F)c3)CC2)cc1 | 7 | 27 | 0 | -10 | x | x | x | x | x | x | x
Cc1ccccc1N(CC(=O)N1CCOCC1)S(C)(=O)=O | 5 | -8 | 0 | 36 | 0.39 | x | x | x | x | x | x
O=C(NCCCN1CCOCC1)c1ccc(NS(=O)(=O)c2cccc([N+](=O)[O-])c2)cc1 | 2 | x | 0 | -9 | x | x | x | x | x | x | x
CCOC(=O)c1ccc2c(c1)[nH]c(=S)n2CC | 3 | -30 | 0 | 12 | 4* | 0.0057 | 0.019* | 0.033 | 0.013* | u | 0.016*

Bioassay records deposited in PubChem BioAssay by several laboratories.
